Laboratory results taken from PubChem BioAssay (Tox21).
Inconclusive results are not listed. Calls of active or inactive are those of the source. Unless noted, the call rests on the fitted dose curve; in most records, active means well fitted curve in the direction sought with a large enough effect in the repeat runs; inconclusive means weak or mixed curves; inactive means no such curve, though single readings can be large; an effect the other way counts as inactive or inconclusive.

Assays:
[1] = qHTS assay to identify small molecule agonists of the hypoxia (HIF-1) signaling pathway - cell viability counter screen (AID 1224844; calls by dose curve; further: nearly all actives have a fitted effect of over 50% in size)
Method in brief: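 Cytotoxicity measured by CellTiter-Glo ATP luminescence in the wells also read for beta-lactamase signal. Cells were HRE-bla ME-180 (2,000/well, 0.5% dialyzed FBS), exposed to compounds for 17 h at 37C.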

[2] = qHTS assay to identify small molecule agonists of the hypoxia (HIF-1) signaling pathway (AID 1224846; active means well fitted activation curve with a large enough effect in the signal ratio in the repeat runs, not every such curve was filed as active; the % refers to the signal ratio)
Method in brief: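 Compounds added to ME-180 cells carrying hypoxia-response-element beta-lactamase reporter (0.5% dialyzed FBS, 5 h preplating), 17 h at 37C; agonist activity detected by CCF4-AM B/G FRET read-out.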

[3] = qHTS assay to identify small molecule agonists of H2AX - cell viability counter screen (AID 1224847; calls by dose curve; further: top concentration of the series differs between compounds; nearly all actives have a fitted effect of over 30% in size)
Method in brief: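 CHO-K1 cells plated overnight at 37C, then exposed 3 h at 37C to compounds at 15 concentrations (0.76% DMSO final). Viability by CellTiter-Glo luminescence after 30 min at room temperature.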

[4] = qHTS assay to identify small molecule antagonists of the estrogen related receptor (ERR) signaling pathway from Tox21 library (AID 1224848); further: nearly all actives have a fitted effect of over 50% in size
Method in brief: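 Compounds dissolved in DMSO are pin-transferred onto ERR reporter cells (2,000 per well) that have settled for 6 h at 37 C. Plates then incubate 18 h at 37 C before ONE-Glo luciferase reagent and a luminescence read 30 min later.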

[5] = qHTS RealTime-Glo MT Cell Viability Assay in HepG2 cells - 24 hour (AID 1224867); further: nearly all actives have a fitted effect of over 50% in size
Method in brief: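 Luminescence read-out: viable HepG2 cells reduce a prosubstrate to a NanoLuc substrate, giving a signal proportional to live cell number. Reads taken at 0, 8, 16, 24, 32 and 40 h of compound exposure at 37 C.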

[6] = qHTS RealTime-Glo MT Cell Viability Assay in HEK293 cells - 32 hour (AID 1224868); further: nearly all actives have a fitted effect of over 50% in size; further: potency means the concentration at half of the fitted maximal effect; on activity change, negative = cytotoxic: top concentration of the series differs between compounds
Method in brief: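 Nonlytic real-time viability readout: viable cells convert prosubstrate to NanoLuc substrate, giving luminescence proportional to live cell number. HEK293, 600 cells/well, compound added after 5 h, continuous culture at 37 C.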

[7] = A CellTox Green Cytotoxicity Assay to monitor cytotoxicity in HEK293 cells - 0 hour (AID 1224869); further: nearly all actives have a fitted effect of over 50% in size
Method in brief: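 Fluorescence from a DNA-binding dye excluded by viable cells was measured repeatedly in the same HEK293 wells (600 cells/well) during continuous compound exposure at 37 C. Each assay gives one read point: 0, 8, 16, 24, 32 or 40 h.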

[8] = qHTS assay to identify small molecule agonists of H2AX (AID 1224845; active means well fitted activation curve with a large enough effect in the signal ratio in the repeat runs, not every such curve was filed as active; the % refers to the signal ratio)
Method in brief: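 Wild-type CHO-K1 cells, plated overnight, exposed 3hr at 37C to 15 concentrations (0.76% DMSO final). Lysed, then HTRF anti-pH2AX (S139) cryptate and anti-H2AX-d2 antibodies, 24 hr room temperature; 665/620 nm emission read.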

[9] = qHTS assay to identify small molecule agonists of the estrogen related receptor (ERR) signaling pathway from Tox21 library (AID 1224849; calls by dose curve; further: nearly all actives have a fitted effect of over 15% in size); conditions: ERR reporter cell line, ONE-Glo luciferase, 18 h; at 92.4 µM (top of the series) unless noted
Method in brief: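 Luminescent agonist read-out (One-Glo, 30-minute room-temperature incubation) following 18-hour compound treatment at 37 C of the ERR cell line, which had been plated 6 hours before dosing.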
On the % scale 0 is the no-effect control and ±100 the full control effect.

CNc1ccccc1
inactive: Potency [1] | outcome [2] | Potency [3] | Potency [4] | outcome [5] | Potency [6] | Potency [7]

CCc1cnc(C(=O)O)c(C(=O)O)c1
inactive: Potency [1] | Potency [8] | outcome [2] | Potency [3] | outcome [5] | Potency [6] | Potency [7]

Oc1ccc(CCNCCCCCCNCCc2ccccc2)cc1O
inactive: outcome [2] | Potency [3] | activity change, positive = activation [9] -19.4% [at 42.5 µM] | outcome [5] | Potency [7]
active: Potency [6] 26.8 µM

C=CCCC
inactive: Potency [8] | outcome [2] | Potency [3] | outcome [5] | Potency [6] | Potency [7]

CC(C)CCCCCOC(=O)CS
inactive: Potency [1] | Potency [8] | outcome [2] | Potency [3] | outcome [5] | Potency [6] | Potency [7]

CC/C=C/CCO
inactive: Potency [8] | Potency [3] | Potency [4] | activity change, positive = activation [9] 5.37% | outcome [5] | Potency [6] | Potency [7]

O=C(O)c1ccc2cc(O)ccc2c1
inactive: Potency [1] | Potency [8] | Potency [3] | outcome [5] | Potency [6] | Potency [7]

O=C(c1ccc(Cl)cc1)c1ccc(Cl)cc1
inactive: Potency [1] | Potency [8] | outcome [2] | outcome [5] | Potency [6] | Potency [7]

c1ccc(-c2ccc(-c3ccccc3)cc2)cc1
inactive: activity change, negative = cytotoxicity [1] 1.63% [at 15.8 µM] | activation (H2AX phosphorylation) [8] -0.824% [at 31.6 µM] | activity change, negative = cytotoxicity [3] -0.782% [at 31.6 µM] | activity change, negative = cytotoxicity [5] 1.53% [at 15.8 µM] | activity change, negative = cytotoxic [6] 0.807% [at 15.8 µM] | cytotoxicity [7] -5.7% [at 15.8 µM]

Cc1ccc(Cl)c(OCC(O)CNC(C)(C)C)c1 (stereo not drawn)
inactive: Potency [1] | Potency [8] | outcome [2] | Potency [3] | outcome [5] | Potency [6] | Potency [7]

CCCCOC(=O)C(C)Oc1ccc(Oc2ccc(C(F)(F)F)cn2)cc1 (stereo not drawn)
inactive: Potency [1] | Potency [8] | Potency [3] | outcome [5] | Potency [6] | Potency [7]

C=CC(C)(O)CC/C=C(/C)CCC=C(C)C (stereo not drawn)
inactive: Potency [1] | Potency [8] | outcome [2] | Potency [3] | outcome [5] | Potency [6] | Potency [7]

Cc1c(-c2cccnc2)c2ccccc2n1CCCCC(=O)O
inactive: Potency [1] | Potency [8] | Potency [3] | Potency [4] | activity change, positive = activation [9] -5.77% | outcome [5] | Potency [6] | Potency [7]

O=C(O)c1cccnc1Nc1cccc(C(F)(F)F)c1
inactive: Potency [1] | Potency [8] | Potency [3] | activity change, positive = activation [9] -25.2% [at 42.5 µM] | outcome [5] | Potency [6] | Potency [7]
